From the supplement of paper PMC8253809
“And” between values parts separate entries of the source, which are not always exact repeats. Identical values can stand only once.

Tests used:
Test in all cases: growth inhibition (% activity, log2 RLU normalised to DMSO / staurosporine); higher = more growth inhibition
Conditions in all cases: 33 µM
DIPGX29 = system: DIPGX29 (H3.3 K27M diffuse intrinsic pontine glioma line)
Summary of the method: (§1)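 The growth-inhibition value comes from CellTiter-Glo luminescence, log2-transformed, normalised per plate to % activity between solvent and positive control wells, and taken as the median over replicates. Treatment of pHGG cell lines and H9-derived neural stem cells with approved drugs was at a single final concentration of about 33 μM, in triplicate, for 7 days at 37 °C, 5% CO2.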

DIPGX37 = system: DIPGX37 (H3.3 K27M diffuse intrinsic pontine glioma line)
Summary of the method: as §1

DIPGX7 = system: DIPGX7 (H3.3 K27M diffuse intrinsic pontine glioma line)
Summary of the method: as §1

DIPGX9 = system: DIPGX9 (diffuse intrinsic pontine glioma line)
Summary of the method: as §1

HGGX39 = system: HGGX39 (paediatric high-grade glioma line)
Summary of the method: as §1

HGGX6 = system: HGGX6 (H3.3 G34R paediatric high-grade glioma line)
Summary of the method: as §1

HNSC = system: HNSC
Summary of the method: as §1

SUDIPGIV = system: SUDIPGIV (diffuse intrinsic pontine glioma line)
Summary of the method: as §1

SUDIPGVI = system: SUDIPGVI (diffuse intrinsic pontine glioma line)
Summary of the method: as §1

SUDIPGXIII = system: SUDIPGXIII (diffuse intrinsic pontine glioma line)
Summary of the method: as §1

## CCN(CC)C(=O)/C(C#N)=C/c1cc(O)c(O)c([N+](=O)[O-])c1
DIPGX29
  growth inhibition: -0.0111%
DIPGX37
  growth inhibition: 1.83%
DIPGX7
  growth inhibition: -1.51%
DIPGX9
  growth inhibition: 0.533%
HGGX39
  growth inhibition: 0.054%
HGGX6
  growth inhibition: -0.625%
HNSC
  growth inhibition: -2.42%
SUDIPGIV
  growth inhibition: -1.01%
SUDIPGVI
  growth inhibition: -0.299%
SUDIPGXIII
  growth inhibition: 1.29%

## NC(=O)c1cccnc1
DIPGX29
  growth inhibition: -0.689%
DIPGX37
  growth inhibition: -1.05%
DIPGX7
  growth inhibition: -0.0852%
DIPGX9
  growth inhibition: 0.951%
HGGX39
  growth inhibition: 0.786%
HGGX6
  growth inhibition: 0.835%
HNSC
  growth inhibition: 0.303%
SUDIPGIV
  growth inhibition: -0.404%
SUDIPGVI
  growth inhibition: -0.906%
SUDIPGXIII
  growth inhibition: 0.194%

## CC(C)c1nc(CN(C)C(=O)N[C@H](C(=O)N[C@@H](Cc2ccccc2)C[C@H](O)[C@H](Cc2ccccc2)NC(=O)OCc2cncs2)C(C)C)cs1
DIPGX29
  growth inhibition: 1.73%
DIPGX37
  growth inhibition: 2.67%
DIPGX7
  growth inhibition: 2.88%
DIPGX9
  growth inhibition: 1.93%
HGGX39
  growth inhibition: 5.32%
HGGX6
  growth inhibition: 2.08%
HNSC
  growth inhibition: 5.1%
SUDIPGIV
  growth inhibition: -1.31%
SUDIPGVI
  growth inhibition: -0.349%
SUDIPGXIII
  growth inhibition: -0.136%

## CC(=O)OCC(CCn1cnc2cnc(N)nc21)COC(C)=O
DIPGX29
  growth inhibition: -2.6%
DIPGX37
  growth inhibition: -4.6%
DIPGX7
  growth inhibition: -0.979%
DIPGX9
  growth inhibition: -2.76%
HGGX39
  growth inhibition: -5.59%
HGGX6
  growth inhibition: -3.73%
HNSC
  growth inhibition: 33.5%
SUDIPGIV
  growth inhibition: -3.45%
SUDIPGVI
  growth inhibition: -13%
SUDIPGXIII
  growth inhibition: 2.17%

## O=C1[C@@H]2[C@H]3CC[C@H](C3)[C@@H]2C(=O)N1C[C@@H]1CCCC[C@H]1CN1CCN(c2nsc3ccccc23)CC1
DIPGX29
  growth inhibition: -3.28%
DIPGX37
  growth inhibition: 0.212%
DIPGX7
  growth inhibition: 1.18%
DIPGX9
  growth inhibition: -1.28%
HGGX39
  growth inhibition: 2.33%
HGGX6
  growth inhibition: 1.59%
HNSC
  growth inhibition: 2.62%
SUDIPGIV
  growth inhibition: -0.0151%
SUDIPGVI
  growth inhibition: 0.346%
SUDIPGXIII
  growth inhibition: 2.16%

## CCCCOc1ccc(OCCCN2CCOCC2)cc1
DIPGX29
  growth inhibition: 5.55%
DIPGX37
  growth inhibition: 2.14%
DIPGX7
  growth inhibition: 14.7%
DIPGX9
  growth inhibition: 1.12%
HGGX39
  growth inhibition: 8.05%
HGGX6
  growth inhibition: 7.63%
HNSC
  growth inhibition: 5.68%
SUDIPGIV
  growth inhibition: 1.4%
SUDIPGVI
  growth inhibition: 1.31%
SUDIPGXIII
  growth inhibition: 1.81%

## CC(C)(Oc1ccc(CCNC(=O)c2ccc(Cl)cc2)cc1)C(=O)O
DIPGX29
  growth inhibition: 1.81%
DIPGX37
  growth inhibition: 2.31%
DIPGX7
  growth inhibition: 1.05%
DIPGX9
  growth inhibition: 0.682%
HGGX39
  growth inhibition: 1.23%
HGGX6
  growth inhibition: 1.74%
HNSC
  growth inhibition: 1.59%
SUDIPGIV
  growth inhibition: 0.843%
SUDIPGVI
  growth inhibition: 2.49%
SUDIPGXIII
  growth inhibition: -16.6%

## CN(C/C=C/C#CC(C)(C)C)Cc1cccc2ccccc12
DIPGX29
  growth inhibition: -0.633% and -1.72%
DIPGX37
  growth inhibition: -0.939% and -0.818%
DIPGX7
  growth inhibition: -1.38% and -1.19%
DIPGX9
  growth inhibition: 0.275% and -0.829%
HGGX39
  growth inhibition: 1.78% and -1.01%
HGGX6
  growth inhibition: 0.104% and -1.17%
HNSC
  growth inhibition: -0.321% and -4.36%
SUDIPGIV
  growth inhibition: -0.307% and 0.598%
SUDIPGVI
  growth inhibition: 1.93% and -1.67%
SUDIPGXIII
  growth inhibition: -1.07% and -1.51%

## O=C(O)c1cn(-c2ccc(F)cc2)c2cc(N3CCNCC3)c(F)cc2c1=O
DIPGX29
  growth inhibition: 1.77%
DIPGX37
  growth inhibition: 0.654%
DIPGX7
  growth inhibition: 2.46%
DIPGX9
  growth inhibition: 2.37%
HGGX39
  growth inhibition: 4.02%
HGGX6
  growth inhibition: 3.31%
HNSC
  growth inhibition: 1.3%
SUDIPGIV
  growth inhibition: 4.25%
SUDIPGVI
  growth inhibition: 3.85%
SUDIPGXIII
  growth inhibition: 0.944%

## CCCCN(CCCC)CCCOC(=O)c1ccc(N)cc1
DIPGX29
  growth inhibition: 2.46%
DIPGX37
  growth inhibition: 2.29%
DIPGX7
  growth inhibition: 5.01%
DIPGX9
  growth inhibition: 2.44%
HGGX39
  growth inhibition: 6.95%
HGGX6
  growth inhibition: 5.63%
HNSC
  growth inhibition: 8.9%
SUDIPGIV
  growth inhibition: 1.64%
SUDIPGVI
  growth inhibition: 3.72%
SUDIPGXIII
  growth inhibition: -1.97%

## CC1(C(=O)O)CCC2(C)CCC3(C)C(=CC(=O)C4C5(C)CCC(OC6OC(C(=O)O)C(O)C(O)C6OC6OC(C(=O)O)C(O)C(O)C6O)C(C)(C)C5CCC43C)C2C1 (stereo not given)
DIPGX29
  growth inhibition: -2.43%
DIPGX37
  growth inhibition: 0.376%
DIPGX7
  growth inhibition: -1.5%
DIPGX9
  growth inhibition: -0.788%
HGGX39
  growth inhibition: -1.63%
HGGX6
  growth inhibition: -0.137%
HNSC
  growth inhibition: -2.93%
SUDIPGIV
  growth inhibition: -1.58%
SUDIPGVI
  growth inhibition: -3.15%
SUDIPGXIII
  growth inhibition: 0.0626%

## CC1(C)S[C@@H]2[C@H](NC(=O)[C@H](NC(=O)N3CCN(S(C)(=O)=O)C3=O)c3ccccc3)C(=O)N2[C@H]1C(=O)O
DIPGX29
  growth inhibition: -1.26%
DIPGX37
  growth inhibition: 0.368%
DIPGX7
  growth inhibition: -0.979%
DIPGX9
  growth inhibition: -1.9%
HGGX39
  growth inhibition: -0.656%
HGGX6
  growth inhibition: -0.1%
HNSC
  growth inhibition: -2.17%
SUDIPGIV
  growth inhibition: 0.286%
SUDIPGVI
  growth inhibition: -2.19%
SUDIPGXIII
  growth inhibition: 2.64%

## CC(C(=O)O)c1cccc(C(=O)c2ccccc2)c1 (stereo not given)
DIPGX29
  growth inhibition: -0.509%
DIPGX37
  growth inhibition: -1.31%
DIPGX7
  growth inhibition: -0.656%
DIPGX9
  growth inhibition: -0.0225%
HGGX39
  growth inhibition: 1.05%
HGGX6
  growth inhibition: 0.639%
HNSC
  growth inhibition: 0.455%
SUDIPGIV
  growth inhibition: -5.26%
SUDIPGVI
  growth inhibition: 1.35%
SUDIPGXIII
  growth inhibition: -0.582%

## COc1cc(OC)c(C(=O)CCCN2CCCC2)c(OC)c1
DIPGX29
  growth inhibition: -0.72%
DIPGX37
  growth inhibition: 1.82%
DIPGX7
  growth inhibition: 0.0577%
DIPGX9
  growth inhibition: 0.123%
HGGX39
  growth inhibition: 1.04%
HGGX6
  growth inhibition: -0.405%
HNSC
  growth inhibition: -0.558%
SUDIPGIV
  growth inhibition: -0.0523%
SUDIPGVI
  growth inhibition: 0.936%
SUDIPGXIII
  growth inhibition: 2.53%

## C[C@H](CCC(=O)O)[C@H]1CC[C@H]2[C@@H]3CC[C@@H]4C[C@H](O)CC[C@]4(C)[C@H]3CC[C@]12C
DIPGX29
  growth inhibition: -0.532%
DIPGX37
  growth inhibition: -0.978%
DIPGX7
  growth inhibition: -2.9%
DIPGX9
  growth inhibition: -2.11%
HGGX39
  growth inhibition: 0.371%
HGGX6
  growth inhibition: -1.49%
HNSC
  growth inhibition: -2.18%
SUDIPGIV
  growth inhibition: -1.6%
SUDIPGVI
  growth inhibition: -1.83%
SUDIPGXIII
  growth inhibition: 1.26%

## Cc1cc(C#N)cc(C)c1Oc1nc(Nc2ccc(C#N)cc2)nc(N)c1Br
DIPGX29
  growth inhibition: 3.55%
DIPGX37
  growth inhibition: -3.38%
DIPGX7
  growth inhibition: 9.93%
DIPGX9
  growth inhibition: -0.625%
HGGX39
  growth inhibition: 6.72%
HGGX6
  growth inhibition: 6.05%
HNSC
  growth inhibition: 35.3%
SUDIPGIV
  growth inhibition: 1.55%
SUDIPGVI
  growth inhibition: 15.5%
SUDIPGXIII
  growth inhibition: 27.6%

## Cc1nccn1CC1CCc2c(c3ccccc3n2C)C1=O (stereo not given)
DIPGX29
  growth inhibition: 2.17% and 0.0485%
DIPGX37
  growth inhibition: 1.96% and -0.656%
DIPGX7
  growth inhibition: 5.12% and 2.92%
DIPGX9
  growth inhibition: 1.4% and -0.3%
HGGX39
  growth inhibition: 4.82% and 1.34%
HGGX6
  growth inhibition: 1.68% and -1.02%
HNSC
  growth inhibition: 3.47% and -2.09%
SUDIPGIV
  growth inhibition: -0.0678% and -2.33%
SUDIPGVI
  growth inhibition: 2.21% and -0.977%
SUDIPGXIII
  growth inhibition: -0.102% and 0.0786%

## CCS(=O)(=O)CCn1c([N+](=O)[O-])cnc1C
DIPGX29
  growth inhibition: -0.456%
DIPGX37
  growth inhibition: 1.05%
DIPGX7
  growth inhibition: -1.24%
DIPGX9
  growth inhibition: -0.171%
HGGX39
  growth inhibition: -0.367%
HGGX6
  growth inhibition: -1.57%
HNSC
  growth inhibition: -1.98%
SUDIPGIV
  growth inhibition: -0.809%
SUDIPGVI
  growth inhibition: -3.73%
SUDIPGXIII
  growth inhibition: 0.464%

## CC(C(=O)O)c1ccc(C(=O)c2cccs2)cc1 (stereo not given)
DIPGX29
  growth inhibition: -1.23%
DIPGX37
  growth inhibition: -0.791%
DIPGX7
  growth inhibition: -0.391%
DIPGX9
  growth inhibition: -0.699%
HGGX39
  growth inhibition: -0.848%
HGGX6
  growth inhibition: 1.96%
HNSC
  growth inhibition: -0.802%
SUDIPGIV
  growth inhibition: -4.32%
SUDIPGVI
  growth inhibition: 0.938%
SUDIPGXIII
  growth inhibition: -0.105%

## CCCCC[C@H](O)/C=C/[C@H]1[C@H](O)CC(=O)[C@@H]1CCCCCCC(=O)O
DIPGX29
  growth inhibition: 1.8%
DIPGX37
  growth inhibition: 0.835%
DIPGX7
  growth inhibition: 1.87%
DIPGX9
  growth inhibition: 1.68%
HGGX39
  growth inhibition: 3.82%
HGGX6
  growth inhibition: 4.44%
HNSC
  growth inhibition: 0.983%
SUDIPGIV
  growth inhibition: 2.69%
SUDIPGVI
  growth inhibition: 1.52%
SUDIPGXIII
  growth inhibition: 0.878%

## Cc1ccc(S(=O)(=O)NC(=O)NN2CC3CCCC3C2)cc1 (stereo not given)
DIPGX29
  growth inhibition: 1.02%
DIPGX37
  growth inhibition: 1.27%
DIPGX7
  growth inhibition: 1.73%
DIPGX9
  growth inhibition: 0.944%
HGGX39
  growth inhibition: 1.58%
HGGX6
  growth inhibition: -0.55%
HNSC
  growth inhibition: 35.3%
SUDIPGIV
  growth inhibition: 1.96%
SUDIPGVI
  growth inhibition: -4.19%
SUDIPGXIII
  growth inhibition: 0.367%
